Assay results published in ChEMBL document CHEMBL3433997, “St. Jude Leishmania screening dataset” (2016).

Biological target: Solute carrier family 2, facilitated glucose transporter member 1 (Homo sapiens) (UniProt P11166)
Experiment: ST_JUDE_LEISH: Cytotoxicity at 2uM final concentration against transgenic Leishmania Mexicana promastigotes LmGLUT1 that are glucose transport deficient and complemented with the human glucose transporter GLUT1. Activity is measured by DNA content using SYBR green in vitro
Assay type: functional

Sequence of Solute carrier family 2, facilitated glucose transporter member 1 (Homo sapiens) (P11166 whole entry): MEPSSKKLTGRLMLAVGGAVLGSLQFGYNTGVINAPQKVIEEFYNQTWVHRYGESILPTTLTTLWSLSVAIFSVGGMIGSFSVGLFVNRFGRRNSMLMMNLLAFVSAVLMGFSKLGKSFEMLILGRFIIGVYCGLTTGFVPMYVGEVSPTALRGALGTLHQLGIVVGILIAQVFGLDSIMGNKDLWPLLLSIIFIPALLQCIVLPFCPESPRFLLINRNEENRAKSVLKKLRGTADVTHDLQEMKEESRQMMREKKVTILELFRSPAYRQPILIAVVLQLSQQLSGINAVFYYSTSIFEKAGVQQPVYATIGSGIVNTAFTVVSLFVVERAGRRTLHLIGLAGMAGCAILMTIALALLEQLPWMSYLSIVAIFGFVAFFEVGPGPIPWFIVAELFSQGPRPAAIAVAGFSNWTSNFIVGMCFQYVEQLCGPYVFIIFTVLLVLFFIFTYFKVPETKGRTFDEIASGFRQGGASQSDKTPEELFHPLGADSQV

SMILES	inhibition
CCN(CC)CCCN(C(=O)c1cc2c(C)nn(-c3ccccc3)c2s1)c1nc(-c2ccc(OC)cc2)cs1	10.5%
CC(C)(C)c1ccc(-c2cc(C(=O)N[C@@H](CO)C(=O)O)on2)cc1.CC(C)(C)c1ccc(-c2nocc2C(=O)N[C@@H](CO)C(=O)O)cc1	4.07%
CC(=O)Nc1nc(C(=O)Nc2cccc(-c3ccc(-c4nc5cccc(C)c5[nH]4)cc3)c2)cs1	8.06%
CCC(C)(C)c1ccc(Oc2ccc(NC(=O)Nc3ccc(Cl)c(Cl)c3)cc2)cc1	1.75%
Cc1cc(N2CCC(N(C)C)C2)nc(Nc2ccc(Cl)cc2)n1 (stereo not given)	4.11%
CCCCc1cc(N2CCC(NC(C)=O)C2)nc(Nc2ccc(C)cc2)n1 (stereo not given)	10.9%
CCN(CCCN1CCCCC1)c1cc(C)nc(Nc2cccc3c2CCCC3)n1	3.95%
CCOc1ccc(C=CC(=O)Nc2ccc3nc(N4CCN(C)CC4)cc(C)c3c2)cc1OC	3%
CC[C@H](C)CNC(=O)c1cncc(-c2ccc(CNC3Cc4ccccc4C3)cc2)c1	6.08%
Cc1cc(N2CCCC2)nc(Nc2ccc(NC(=O)c3ccc(Br)o3)cc2)n1	4.16%
Oc1ccc(CCNc2nc(NCCCOc3cccc(-c4ccccc4)c3)nc(N3CCNCC3)n2)cc1	2.65%
COc1cc2ccccc2c(CON2C(=N)N=C(N)NC2(C)C)c1OC	2.53%
CC(=O)N1CCC(C(=O)Nc2ccc(-c3cccc(-c4nc5cc(C(F)(F)F)ccc5[nH]4)c3)cc2)CC1	0.57%
CS(=O)(=O)c1ccc(CCNCc2ccc(-c3ccc(CN(C(=O)c4ccco4)C4CCN(Cc5ccccc5)CC4)cc3)nc2)cc1	1.33%
COc1cc2ccccc2c(OC)c1CCNCCCCNCCc1c(OC)cc2ccccc2c1OC	10.9%
O=C(Nc1cccc(CN2CCN(Cc3ccc(O)cc3)CC2)c1)c1ccc(Cl)c(Cl)c1	3.5%
CC(=O)Nc1sc(C)c(C)c1CN1CCc2ccccc2C1	-0.17%
Cc1cccc(CC2CC(=O)N(c3ccc([N+](=O)[O-])cc3)C2=O)c1 (stereo not given)	7.63%
O=C(Nc1cccc(C(F)(F)F)c1)N1CCOC(CCN2CCC(c3ccccc3)CC2)(c2ccc(Cl)c(Cl)c2)C1 (stereo not given)	1.69%
O=C(NC1CCN(CCN2CCC(c3c[nH]c4ccccc34)CC2)CC1)c1ccc(-c2ccc(C(F)(F)F)cc2)cc1	59%

SMILES	inhibition
O=C(NCC1CCC(CNCCc2ccccc2)CC1)Nc1ccc(Cl)c(Cl)c1 (stereo not given)	-0.7%
COc1cc(Nc2nccc(N3CCC(NC(=O)c4cccc(C#N)c4)C3)n2)cc(OC)c1OC (stereo not given)	1.3%
CC1(C)N=C(N)N=C(N)N1OCCc1ccc2ccccc2c1	1.63%
CN1CCCC1CCNCc1cccc(-c2cnc(N(C)C3CCCCC3)nc2)c1 (stereo not given)	102%
COc1cc2nc(N3CCC(CNC(=O)/C=C/c4ccccc4F)CC3)nc(N)c2cc1OC	8.22%
Cc1c(C(=O)N(C)C)sc2c1c(=O)n(Cc1ccccc1)c(=O)n2CC(=O)Nc1ccccc1F	2.21%
CCc1ccc(NC(=O)N(CCCn2ccnc2)Cc2csc(-c3ccc(CNCc4ccccc4)cc3)n2)cc1	2.66%
CN1Cc2ccc(NS(=O)(=O)c3ccc(-c4ccoc4)cc3)cc2C1	-2.45%
COc1ccc(Nc2c3ccc(Cl)cc3nc3ccc(OC)cc23)cc1	2.45%
COc1ccc(-c2ccccc2CNC2Cc3ccccc3C2)cc1S(=O)(=O)NCCN1CCCC1	2.56%
COc1cccc(OC2CCN(C(=O)c3ccc(-c4ccc(N5CCCC5=O)cc4C)cc3)CC2)c1	1.4%
Cc1cc2c(cc1C(F)(F)F)N(C(=O)Nc1ccc(OCCN(C)C)c(C(F)(F)F)c1)CC2	2.99%
CCNc1cc(C(=O)N[C@@H](Cc2ccccc2)[C@H](O)CNC2CCC(C(C)(C)C)CC2)cc(N2CCCC2=O)c1 (stereo not given in full)	0.78%
O=S(=O)(NCCN1CCCC1)c1ccc(-c2ccc(CNCc3ccccc3)cc2)s1	4.55%
O=S(=O)(Nc1cc2c(cc1OCc1ccccc1)CCN(C1CCC1)CC2)c1ccc(-c2ccc(Cl)cc2)cc1	1.72%
COc1ccc(NC(=O)/C=C/c2ccccc2Cl)cc1OCCN1CCC(N2CCCC2)CC1	2.99%
Cc1cccc2c(/C=C/C(=O)NC3CCC(CCN4CCc5ccc(C#N)cc5CC4)CC3)c[nH]c12 (stereo not given)	10.1%
COc1ccc2nccc([C@@H](O)CN3CCC(NCc4cn5cc(F)ccc5n4)CC3)c2c1	2.06%
Cc1cc(C(=O)Nc2ccc3c(c2)CCN3C2CCN(Cc3ccc(F)cc3Cl)C2)no1 (stereo not given)	4.11%
Cc1ccc(NC(=O)c2cccc(N3CCN(c4ccncc4)CC3)c2)cc1F	10.8%

Biological target: Hexose transporter 1 (Plasmodium falciparum) (UniProt O97467)
Experiment: ST_JUDE_LEISH: Cytotoxicity at 2uM final concentration against transgenic Leishmania Mexicana promastigotes LmPfHT that are glucose transport deficient and complemented with the Plasmodium falciparum hexose transporter. Activity is measured by DNA content using SYBR green in vitro
Assay type: functional

SMILES	inhibition
CCN(CC)CCCN(C(=O)c1cc2c(C)nn(-c3ccccc3)c2s1)c1nc(-c2ccc(OC)cc2)cs1	9.13%
CC(C)(C)c1ccc(-c2cc(C(=O)N[C@@H](CO)C(=O)O)on2)cc1.CC(C)(C)c1ccc(-c2nocc2C(=O)N[C@@H](CO)C(=O)O)cc1	3.4%
CC(=O)Nc1nc(C(=O)Nc2cccc(-c3ccc(-c4nc5cccc(C)c5[nH]4)cc3)c2)cs1	7.51%
CCC(C)(C)c1ccc(Oc2ccc(NC(=O)Nc3ccc(Cl)c(Cl)c3)cc2)cc1	1.24%
Cc1cc(N2CCC(N(C)C)C2)nc(Nc2ccc(Cl)cc2)n1 (stereo not given)	3.16%
CCCCc1cc(N2CCC(NC(C)=O)C2)nc(Nc2ccc(C)cc2)n1 (stereo not given)	2.45%
CCN(CCCN1CCCCC1)c1cc(C)nc(Nc2cccc3c2CCCC3)n1	2.39%
CCOc1ccc(C=CC(=O)Nc2ccc3nc(N4CCN(C)CC4)cc(C)c3c2)cc1OC	3.77%
CC[C@H](C)CNC(=O)c1cncc(-c2ccc(CNC3Cc4ccccc4C3)cc2)c1	6.72%
Cc1cc(N2CCCC2)nc(Nc2ccc(NC(=O)c3ccc(Br)o3)cc2)n1	9.42%
Oc1ccc(CCNc2nc(NCCCOc3cccc(-c4ccccc4)c3)nc(N3CCNCC3)n2)cc1	2.83%
COc1cc2ccccc2c(CON2C(=N)N=C(N)NC2(C)C)c1OC	2.15%
CC(=O)N1CCC(C(=O)Nc2ccc(-c3cccc(-c4nc5cc(C(F)(F)F)ccc5[nH]4)c3)cc2)CC1	3.33%
CS(=O)(=O)c1ccc(CCNCc2ccc(-c3ccc(CN(C(=O)c4ccco4)C4CCN(Cc5ccccc5)CC4)cc3)nc2)cc1	0.67%
COc1cc2ccccc2c(OC)c1CCNCCCCNCCc1c(OC)cc2ccccc2c1OC	12.1%
O=C(Nc1cccc(CN2CCN(Cc3ccc(O)cc3)CC2)c1)c1ccc(Cl)c(Cl)c1	5.27%
CC(=O)Nc1sc(C)c(C)c1CN1CCc2ccccc2C1	0.49%
Cc1cccc(CC2CC(=O)N(c3ccc([N+](=O)[O-])cc3)C2=O)c1 (stereo not given)	7.62%
O=C(Nc1cccc(C(F)(F)F)c1)N1CCOC(CCN2CCC(c3ccccc3)CC2)(c2ccc(Cl)c(Cl)c2)C1 (stereo not given)	1.44%
O=C(NC1CCN(CCN2CCC(c3c[nH]c4ccccc34)CC2)CC1)c1ccc(-c2ccc(C(F)(F)F)cc2)cc1	19.8%

SMILES	inhibition
O=C(NCC1CCC(CNCCc2ccccc2)CC1)Nc1ccc(Cl)c(Cl)c1 (stereo not given)	-1.96%
COc1cc(Nc2nccc(N3CCC(NC(=O)c4cccc(C#N)c4)C3)n2)cc(OC)c1OC (stereo not given)	1.35%
CC1(C)N=C(N)N=C(N)N1OCCc1ccc2ccccc2c1	1.47%
CN1CCCC1CCNCc1cccc(-c2cnc(N(C)C3CCCCC3)nc2)c1 (stereo not given)	102%
COc1cc2nc(N3CCC(CNC(=O)/C=C/c4ccccc4F)CC3)nc(N)c2cc1OC	7.84%
Cc1c(C(=O)N(C)C)sc2c1c(=O)n(Cc1ccccc1)c(=O)n2CC(=O)Nc1ccccc1F	3.39%
CCc1ccc(NC(=O)N(CCCn2ccnc2)Cc2csc(-c3ccc(CNCc4ccccc4)cc3)n2)cc1	2.93%
CN1Cc2ccc(NS(=O)(=O)c3ccc(-c4ccoc4)cc3)cc2C1	-1.72%
COc1ccc(Nc2c3ccc(Cl)cc3nc3ccc(OC)cc23)cc1	4.25%
COc1ccc(-c2ccccc2CNC2Cc3ccccc3C2)cc1S(=O)(=O)NCCN1CCCC1	0.5%
COc1cccc(OC2CCN(C(=O)c3ccc(-c4ccc(N5CCCC5=O)cc4C)cc3)CC2)c1	0.88%
Cc1cc2c(cc1C(F)(F)F)N(C(=O)Nc1ccc(OCCN(C)C)c(C(F)(F)F)c1)CC2	2.92%
CCNc1cc(C(=O)N[C@@H](Cc2ccccc2)[C@H](O)CNC2CCC(C(C)(C)C)CC2)cc(N2CCCC2=O)c1 (stereo not given in full)	1.1%
O=S(=O)(NCCN1CCCC1)c1ccc(-c2ccc(CNCc3ccccc3)cc2)s1	3.35%
O=S(=O)(Nc1cc2c(cc1OCc1ccccc1)CCN(C1CCC1)CC2)c1ccc(-c2ccc(Cl)cc2)cc1	2.61%
COc1ccc(NC(=O)/C=C/c2ccccc2Cl)cc1OCCN1CCC(N2CCCC2)CC1	3.87%
Cc1cccc2c(/C=C/C(=O)NC3CCC(CCN4CCc5ccc(C#N)cc5CC4)CC3)c[nH]c12 (stereo not given)	8.44%
COc1ccc2nccc([C@@H](O)CN3CCC(NCc4cn5cc(F)ccc5n4)CC3)c2c1	2.19%
Cc1cc(C(=O)Nc2ccc3c(c2)CCN3C2CCN(Cc3ccc(F)cc3Cl)C2)no1 (stereo not given)	3.71%
Cc1ccc(NC(=O)c2cccc(N3CCN(c4ccncc4)CC3)c2)cc1F	9.25%
